Reference: PubChem BioAssay (NCATS)
Results filed as inconclusive are left out. Active and inactive are the calls of the source. The call rests on the fitted dose curve; in most records, active means well fitted curve in the direction sought with a large enough effect; inconclusive means small, poorly fitted or top-dose-only effect, or another doubt; inactive means no such curve, though single readings can be large; an effect the other way counts as inactive or inconclusive.

Columns and labels:
[1] = Cell Viability - LYMP2-004 (AID 966); details: LYMP2-004 lymphoblastoid cell viability, qHTS; series mostly up to 92.2 µM; further: nearly all actives have a fitted effect of over 65% in size
Outline: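 qHTS cytotoxicity: human lymphoblastoid line, 24 hr compound treatment, 37 C, complete medium. Viability read as cellular ATP via luciferase luminescence; tetraoctylammonium bromide served as positive control.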

[2] = Cell Viability - LYMP2-005 (AID 967); details: LYMP2-005 lymphoblastoid cell viability; series mostly up to 92.2 µM
Outline: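 qHTS viability screen in LYMP2-005 cells: 24 h at 37 C with compound, ATP luminescence via CellTiter-Glo, AC50 from Hill curves.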

[3] = Cell Viability - LYMP2-009 (AID 968); details: LYMP2-009 lymphoblastoid cell viability; series mostly up to 92.2 µM; further: nearly all actives have a fitted effect of over 55% in size
[4] = Cell Viability - LYMP2-011 (AID 969); details: LYMP2-011 lymphoblastoid cells viability; series mostly up to 92.2 µM; further: nearly all actives have a fitted effect of over 60% in size
Outline: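 In this qHTS cytotoxicity format, compounds are tested across concentrations on human lymphoblastoid cells in complete medium for 24 hours at 37 C. Viability is taken as cellular ATP measured by luciferase luminescence.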

[5] = Cell Viability - LYMP2-013 (AID 970); details: LYMP2-013 lymphoblastoid cells viability; series mostly up to 92.2 µM; further: nearly all actives have a fitted effect of over 55% in size
Outline: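 Cytotoxicity is scored as a concentration-dependent drop in intracellular ATP in human lymphoblastoid cells after 24 hr compound exposure at 37 C. ATP is quantified by luciferase luminescence, and AC50 values come from Hill-equation modeling.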

[6] = Cell Viability - LYMP2-015 (AID 971); details: LYMP2-015 lymphoblastoid cell viability; series mostly up to 92.2 µM; further: nearly all actives have a fitted effect of over 55% in size
Outline: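 Cells are seeded at 2500 per well and incubated 5 hr at 37 C. Compounds are added across a concentration series for 24 hr at 37 C. CellTiter-Glo is added, and luminescence is read after 30 min at room temperature.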

[7] = Cell Viability - LYMP2-017 (AID 972); details: LYMP2-017 lymphoblastoid cell viability; series mostly up to 92.2 µM; further: nearly all actives have a fitted effect of over 55% in size
Outline: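 Cytotoxicity is scored as a concentration-dependent drop in cellular ATP in a human lymphoblastoid line after 24 hr treatment at 37 C. Values are AC50s from Hill-equation modelling.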

[8] = Cell Viability - LYMP2-019 (AID 973); details: LYMP2-019 lymphoblastoid cell line viability; series mostly up to 92.2 µM; further: nearly all actives have a fitted effect of over 55% in size
Outline: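 Cytotoxicity is scored as a concentration-dependent drop in cellular ATP after cells (2500/well) receive compound for 24 hr at 37 C. Tetraoctylammonium bromide serves as positive control.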

[9] = Cell Viability - LYMP2-021 (AID 974); details: LYMP2-021 lymphoblastoid cells viability; series mostly up to 92.2 µM
Outline: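 Loss of cellular ATP, measured with a luciferase-based CellTiter-Glo readout, serves as the toxicity signal in human lymphoblastoid cells treated for 24 hours at 37 C. Potency is reported as AC50 from a standard Hill model.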

[10] = Cell Viability - LYMP2-023 (AID 975); details: LYMP2-023 lymphoblastoid cell viability; series mostly up to 92.2 µM; further: nearly all actives have a fitted effect of over 55% in size
Outline: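 Steps: seed 2500 human lymphoblastoid cells per well, incubate 5 hr at 37 C, add compound for 24 hr at 37 C, add CellTiter-Glo, hold 30 min at room temperature, read luminescence. AC50 derived by Hill modelling.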

Measured: Potency

CCOc1ccccc1N
inactive: all assays above

N#CC1(O)CCCCC1
inactive: all assays above

O=C(O)c1ccc(Cl)cc1Cl
inactive: all assays above

Nc1cc(S(=O)(=O)O)ccc1O
inactive: all assays above

CC(C)(C)c1ccc(OCC2CO2)cc1 (configuration not stated)
inactive: all assays above

C=C(C)C(=O)OCC(C)C
inactive: all assays above

Nc1nc(CC(=O)O)cs1
inactive: all assays above

C=CCCCCCC
inactive: all assays above

C[C@@H]1CC2(OC[C@]3(C)O[C@H]23)O[C@H]2C[C@@]3(C)[C@@H]4CC[C@H]5C(C)(C)C(O[C@@H]6OC[C@@H](O)[C@H](O)[C@H]6O)CC[C@@]56C[C@@]46CC[C@]3(C)[C@@H]12 (some centres not stated)
inactive: all assays above

Cc1ccc(C(C)(C)C)cc1
inactive: all assays above

Cc1ccc(CO)cc1
inactive: all assays above

CC(=O)CC(C)C
inactive: all assays above

O=C(O)CNC(=O)c1ccc(CO)o1
inactive: all assays above

BrC(Br)C(Br)Br
inactive: all assays above

CC/C=C1/OC(=O)c2ccccc21
inactive: all assays above

O=C1CCC(=O)O1
inactive: all assays above

COCCOC(=O)c1ccccc1C(=O)OCCOC
inactive: all assays above

O=C(Cl)c1ccccc1[N+](=O)[O-]
inactive: all assays above

CC1CCCO1 (configuration not stated)
inactive: all assays above

CC(C)Nc1ccccc1
inactive: all assays above

CCOCC(=O)O
inactive: all assays above

Cc1ccccc1C(=O)O
inactive: all assays above

CC(O)COC(C)(C)C (configuration not stated)
inactive: all assays above

CNC(=O)c1ccccc1
inactive: all assays above

O=C(O)c1ccccc1Cl
inactive: all assays above

NC(=O)c1cccc([N+](=O)[O-])c1
inactive: all assays above

CCCCCO
inactive: all assays above

Nc1cccc(O)c1
inactive: all assays above

CN(C)c1cccc(O)c1
inactive: all assays above

NC(N)=S
inactive: all assays above

CCCCC(CC)CNCC(CC)CCCC (configuration not stated)
inactive: all assays above

CC(C=O)Cc1ccc(C(C)(C)C)cc1 (configuration not stated)
inactive: all assays above

Cc1cccc(C)c1O
inactive: all assays above

CCCCOCCOCCSC#N
inactive: all assays above

CNc1ccccc1
inactive: all assays above

O=Cc1cccc(Br)c1
inactive: all assays above

OC/C(Br)=C(\Br)CO
inactive: all assays above

CCNS(=O)(=O)c1ccc(C)cc1
inactive: all assays above

Cc1ccc(C)c([N+](=O)[O-])c1
inactive: all assays above

Cc1ccc2cccnc2c1
inactive: all assays above

N#CCc1ccccc1[N+](=O)[O-]
inactive: all assays above

c1ccc2n[nH]nc2c1
inactive: all assays above

NC(=S)NNC(N)=S
inactive: all assays above

CC(O)CC(C)O (configuration not stated)
inactive: all assays above

Cc1cccc(Br)c1
inactive: all assays above

Nc1ccccc1[N+](=O)[O-]
inactive: all assays above

O=C1OC(=O)c2c(Cl)c(Cl)c(Cl)c(Cl)c21
inactive: all assays above

C1CCC2OC2C1 (configuration not stated)
inactive: all assays above

O=[N+]([O-])c1cccc(Cl)c1
inactive: all assays above

C=C(C)OC(C)=O
inactive: all assays above

C1COC1
inactive: all assays above

C=CCn1c(=O)n(CC=C)c(=O)n(CC=C)c1=O
inactive: all assays above

CCCCCNCCCCC
inactive: all assays above

C=CCCCCCCC=C
inactive: all assays above

Cc1cccc2cccnc12
inactive: all assays above

CC(=O)c1ccc([N+](=O)[O-])cc1
inactive: all assays above

Cc1ccc(Br)cc1
inactive: all assays above

CC=C(Cl)Cl
inactive: all assays above

CCOc1ccc(NC(C)=O)cc1N
inactive: all assays above

CNc1ccc([N+](=O)[O-])cc1
inactive: all assays above

C=CCOC(=O)COCCC(C)C
inactive: all assays above

Nc1cccc(N)c1
inactive: all assays above

Nc1cccc(S(=O)(=O)O)c1
inactive: all assays above

Cc1cccc(C)c1
inactive: all assays above

FC(F)(F)c1cccc(Cl)c1
inactive: all assays above

Cc1cccc2sc(N)nc12
inactive: all assays above

Cc1c(C(=O)O)cccc1[N+](=O)[O-]
inactive: all assays above

COc1cccc2sc(N)nc12
inactive: all assays above

CC(=O)c1ccccn1
inactive: all assays above

C=CCCCC
inactive: all assays above

Cc1cc(C)cc([N+](=O)[O-])c1
inactive: all assays above

N#Cc1ccccc1
inactive: all assays above

O=P(O)(OCc1ccccc1)OCc1ccccc1
inactive: all assays above

Cc1ccccc1C#N
inactive: all assays above

O=[N+]([O-])c1ccccc1CCO
inactive: all assays above

Fc1ccccc1
inactive: all assays above

Nc1cc(Cl)c([N+](=O)[O-])cc1O
inactive: all assays above

BrC/C=C/CBr
inactive: all assays above

CCNc1cc(O)ccc1C
inactive: all assays above

CCC(C)(C)OC
inactive: all assays above

c1ccc2[nH]cnc2c1
not listed: [9]
inactive: all other assays above

Cc1ccc(C)c(O)c1
not listed: [9]
inactive: all other assays above

Nc1ccc(F)cc1F
inactive: all assays above

CC(=O)C1(C)CC2=C(CCCC2(C)C)CC1C (configuration not stated)
not listed: [9]
inactive: all other assays above

CCCCC=O
inactive: all assays above

C/C=C(/C)C#N
not listed: [9]
inactive: all other assays above

Nc1ccccc1S(=O)(=O)O
inactive: all assays above

CCc1ccccc1O
inactive: all assays above

C=CC(=O)OCCCC
inactive: all assays above

O=C(O)c1cccc([N+](=O)[O-])c1
inactive: all assays above

CC(C)C(C)C
inactive: all assays above

CCC1CO1 (configuration not stated)
inactive: all assays above

COC(=O)CCC(=O)OC
not listed: [9]
inactive: all other assays above

CCCCC(CC)CO (configuration not stated)
inactive: all assays above

C=Cc1ccccc1C=C
inactive: all assays above

Cc1ccccc1Br
inactive: all assays above

CCCCCCO
inactive: all assays above

CCCOCC(C)OCC(C)O (configuration not stated)
inactive: all assays above

Nc1cc([N+](=O)[O-])ccc1C(=O)O
inactive: all assays above

FB(F)F
not listed: [9]
inactive: all other assays above

NCCCCCCN
inactive: all assays above

Cc1ccc2ccccc2c1[N+](=O)[O-]
not listed: [9]
inactive: all other assays above

C[C@@H]1CC2(OC3C[C@@]4(C)C5=CC[C@H]6C(C)(C)C(O[C@@H]7OC[C@@H](O)[C@H](O)[C@H]7O)CC[C@@]67C[C@@]57CC[C@]4(C)C31)OC(O)C1(C)OC21 (some centres not stated)
not listed: [9]
inactive: all other assays above

CC(C)N=C=NC(C)C
inactive: all assays above

NS(=O)(=O)O
inactive: all assays above

CSc1ccc(C=O)cc1
not listed: [9]
inactive: all other assays above

CCOC(C)(C)C
inactive: all assays above

Cc1cc(C)c(N)cc1C
inactive: all assays above

Nc1nc(-c2ccccc2)cs1
not listed: [9]
inactive: all other assays above

Clc1cc(Cl)cc(Cl)c1
not listed: [9]
inactive: all other assays above

CC(=O)c1cccc([N+](=O)[O-])c1
inactive: all assays above

C=Cc1ccccn1
not listed: [9]
inactive: all other assays above

O=C(O[C@@H](C(=O)O)[C@@H](OC(=O)c1ccccc1)C(=O)O)c1ccccc1
not listed: [9]
inactive: all other assays above
